Bioassay records (PubChem BioAssay)
HP1b binding inh: blocks HP1-beta chromodomain binding to methylated histone tails; P83916; AlphaScreen HP1-beta / biotin-H3K9me3 peptide binding; Potency, µM (series often up to 114 µM), without a hit: at the highest dose activity change, negative = inhibition, most hits filed as inhibitors; 0.56% of 390,000 active; also: potency is read from the fitted curve at half-maximal effect; nearly all actives have a fitted effect of over 70% in size
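Compound inhibition of the preformed complex between 50 nM HP1-beta and 50 nM biotinylated H3K9me3 peptide was read by AlphaScreen. Buffer was PBS pH 7.4 with 0.01% Tween-20. Incubations ran 30 min at room temperature, with 10 ug/mL donor/acceptor beads.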
G9a inh: G9a (human) methyltransferase inhibition; G9a H3K9 monomethylation, AlphaScreen, 2 h; Potency, µM (top dose mostly 102 µM), for the others: at the top dose activity, negative = inhibition, most hits filed as inhibitors; 8.8% of 350,000 active; also: potency is read from the fitted curve at half-maximal effect; % is scaled to controls: 0 for no effect and ±100 for the full control effect; nearly all actives have a fitted effect of over 75% in size
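Methyltransferase reactions run at room temperature for 2 h (20 nM enzyme, 500 nM biotin-H3K9 peptide, 20 uM SAM) after a 15 min compound preincubation; product detected by AlphaScreen beads and anti-H3K9me1 antibody.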
BAZ2B inh: BAZ2B (human) inhibition; Potency, µM (series often up to 114 µM), for inactives: top-dose activity change, negative = inhibition, usual class: inhibitors; 4.4% of 360,000 active; AID 504333; AlphaScreen BAZ2B-H3K14Ac peptide displacement; also: potency is read from the fitted curve at half-maximal effect; % is scaled to controls: 0 for no effect and ±100 for the full control effect; nearly all actives have a fitted effect of over 60% in size
Target sequence (Q9UIF8 whole entry, looked up): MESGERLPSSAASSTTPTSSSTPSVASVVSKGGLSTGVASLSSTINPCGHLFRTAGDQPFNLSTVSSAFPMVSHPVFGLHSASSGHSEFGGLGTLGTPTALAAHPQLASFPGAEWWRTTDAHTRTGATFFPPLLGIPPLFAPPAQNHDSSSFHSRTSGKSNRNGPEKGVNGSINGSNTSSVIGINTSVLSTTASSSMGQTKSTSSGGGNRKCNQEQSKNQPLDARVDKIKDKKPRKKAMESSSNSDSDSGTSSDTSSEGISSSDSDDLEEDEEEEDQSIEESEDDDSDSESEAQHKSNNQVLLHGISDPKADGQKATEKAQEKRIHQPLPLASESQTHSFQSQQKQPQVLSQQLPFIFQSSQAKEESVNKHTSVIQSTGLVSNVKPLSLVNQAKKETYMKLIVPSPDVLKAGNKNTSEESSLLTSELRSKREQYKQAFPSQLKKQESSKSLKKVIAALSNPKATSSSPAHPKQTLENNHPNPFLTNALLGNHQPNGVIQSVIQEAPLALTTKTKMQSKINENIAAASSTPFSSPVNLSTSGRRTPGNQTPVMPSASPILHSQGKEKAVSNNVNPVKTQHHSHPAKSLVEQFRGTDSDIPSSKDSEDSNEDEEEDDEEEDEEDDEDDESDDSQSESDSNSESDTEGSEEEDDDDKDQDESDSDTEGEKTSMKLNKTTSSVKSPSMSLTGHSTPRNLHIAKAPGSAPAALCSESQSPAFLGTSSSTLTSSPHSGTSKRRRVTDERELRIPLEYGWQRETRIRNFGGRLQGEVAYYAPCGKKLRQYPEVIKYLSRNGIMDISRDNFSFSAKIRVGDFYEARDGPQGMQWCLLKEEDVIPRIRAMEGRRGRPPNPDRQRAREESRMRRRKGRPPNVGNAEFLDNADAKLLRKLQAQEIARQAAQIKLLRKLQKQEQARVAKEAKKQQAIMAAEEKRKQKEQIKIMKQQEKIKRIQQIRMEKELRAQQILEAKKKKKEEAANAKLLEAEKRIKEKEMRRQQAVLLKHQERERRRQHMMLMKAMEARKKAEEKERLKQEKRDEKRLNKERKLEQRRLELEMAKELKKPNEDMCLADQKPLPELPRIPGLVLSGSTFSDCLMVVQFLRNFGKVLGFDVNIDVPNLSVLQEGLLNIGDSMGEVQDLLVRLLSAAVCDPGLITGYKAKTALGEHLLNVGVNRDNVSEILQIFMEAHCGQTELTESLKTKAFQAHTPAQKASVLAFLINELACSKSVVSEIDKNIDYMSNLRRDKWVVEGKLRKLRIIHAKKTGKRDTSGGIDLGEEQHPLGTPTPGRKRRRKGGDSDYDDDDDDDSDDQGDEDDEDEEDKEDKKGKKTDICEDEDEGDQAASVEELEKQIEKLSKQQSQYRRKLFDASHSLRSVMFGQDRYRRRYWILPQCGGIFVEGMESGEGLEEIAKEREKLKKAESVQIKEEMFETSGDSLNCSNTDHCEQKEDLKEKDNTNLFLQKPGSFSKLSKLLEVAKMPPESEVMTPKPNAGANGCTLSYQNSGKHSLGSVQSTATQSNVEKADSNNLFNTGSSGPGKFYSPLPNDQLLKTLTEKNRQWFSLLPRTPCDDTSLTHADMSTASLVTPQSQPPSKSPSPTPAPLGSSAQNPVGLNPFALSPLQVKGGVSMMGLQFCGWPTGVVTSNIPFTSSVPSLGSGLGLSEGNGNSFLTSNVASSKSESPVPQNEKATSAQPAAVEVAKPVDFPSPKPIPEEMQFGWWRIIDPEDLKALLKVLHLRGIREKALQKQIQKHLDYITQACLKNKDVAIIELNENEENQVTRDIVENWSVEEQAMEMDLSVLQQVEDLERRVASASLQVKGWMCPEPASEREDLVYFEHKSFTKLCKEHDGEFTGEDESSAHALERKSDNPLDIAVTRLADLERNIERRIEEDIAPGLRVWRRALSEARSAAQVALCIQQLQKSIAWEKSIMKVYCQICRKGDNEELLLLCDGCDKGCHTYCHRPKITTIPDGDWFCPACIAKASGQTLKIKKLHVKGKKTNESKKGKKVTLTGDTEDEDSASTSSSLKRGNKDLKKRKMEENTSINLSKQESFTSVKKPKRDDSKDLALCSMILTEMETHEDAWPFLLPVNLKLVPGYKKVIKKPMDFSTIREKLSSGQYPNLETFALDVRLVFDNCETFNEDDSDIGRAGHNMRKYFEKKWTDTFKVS
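Complex of BAZ2B and biotin-H3K14Ac (50 nM apiece) forms over 30 min at RT, then faces library compounds up to 110 uM for another 30 min; AlphaScreen beads added, 20 min dark incubation, luminescence read.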
PI5P4K alpha inh: blocks human PI5P4K alpha kinase activity. P48426. max response, %. 1.2% of 330,000 active. PI5P4Kalpha enzyme, ADP-Glo luminescence, 60 min; hits give low values. AID 652105; active = max response of -50% or lower; inconclusive = between -30% and -50%; inactive = -30% or higher; also: value at the top dose of about 77 µM; % is scaled to controls: 0 for no effect and ±100 for the full control effect
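qHTS, 1536-well: enzyme/substrate mix, compound by pin tool, 5 microM ATP final; RT 60 min; ADP-Glo reagents 1 (45 min) then 2 (30 min); luminescence.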
PLK1 PBD inh: blocks phosphopeptide binding to human PLK1 polo-box domain | P53350 | Plk1 PBD binding of FITC phosphopeptide, fluorescence polarization | Potency, µM, without a hit: max response, negative = inhibition, hits mostly inhibitors | 2.8% of 360,000 active; also: potency is read from the fitted curve at half-maximal effect; series mostly up to about 57 µM; % is scaled to controls: 0 for no effect and ±100 for the full control effect; nearly all actives have a fitted effect of over 65% in size
JMJD2A Tudor inh: inhibitors of human JMJD2A Tudor domain. O75164. AlphaScreen JMJD2A-Tudor / H3K4me3 peptide binding. Potency, µM (titrated, usually from 114 µM), for the others: at the highest dose activity change, negative = inhibition, hits mostly inhibitors. 4.4% of 390,000 active. AID 504339; also: potency is read from the fitted curve at half-maximal effect; % is scaled to controls: 0 for no effect and ±100 for the full control effect; nearly all actives have a fitted effect of over 50% in size
ADP-Glo interf: interferes with ADP-Glo detection without enzyme present; Potency, µM (top dose mostly 76.9 µM), for inactives: top-dose activity change, negative = inhibition, actives largely listed as inhibitors; 1,100 tested, under 10 active; ADP-Glo detection counter-screen, luciferase luminescence, no enzyme; shares compounds with PI5P4K alpha inh; AID 743285
TbPYK confirm: Trypanosoma brucei pyruvate kinase inhibition, cherry-pick confirmation. shares compounds with PLK1 PBD inh. recombinant TbPYK, Kinase-Glo ATP luminescence. Potency, µM (doses to about 76.9 µM), inactives show top-dose activity change, negative = inhibition, hits mostly inhibitors. 67% of 890 active; also: potency is read from the fitted curve at half-maximal effect; % is scaled to controls: 0 for no effect and ±100 for the full control effect; nearly all actives have a fitted effect of over 70% in size
TbPYK orthogonal: orthogonal confirmation of Trypanosoma brucei pyruvate kinase inhibitors; shares compounds with PLK1 PBD inh; recombinant TbPYK, ADP-Glo luminescence, 60 min; Potency, µM (titrated, usually from 76.9 µM), without a hit: at the top dose activity change, negative = inhibition, actives largely listed as inhibitors; 62% of 890 active; AID 720584; also: potency is read from the fitted curve at half-maximal effect; % is scaled to controls: 0 for no effect and ±100 for the full control effect; nearly all actives have a fitted effect of over 75% in size
* = called active by the depositor; [ ] = dose if it differs, or a comment. Most compounds without a hit are left out; they make up all but 12% or so of the library. Unless noted, calls follow the shape of the dose curve; as a rule, active = well fitted curve in the direction sought with a large enough effect; inconclusive = small, poorly fitted or top-dose-only effect, or another doubt; inactive = no such curve, though single readings can be large; an effect the other way counts as inactive or inconclusive.

Results for CC(=O)C1=C(C)NC(SCC(=O)c2ccc(F)cc2)=C(C#N)C1CC(C)C (stereo not drawn) ?
HP1b binding inh: 25.9%; G9a inh: 3.55µM*; BAZ2B inh: -28.9%; PI5P4K alpha inh: -57.0*; PLK1 PBD inh: inconclusive; JMJD2A Tudor inh: 12.6µM*; TbPYK confirm: 1.12µM*; TbPYK orthogonal: 1.78µM*

How did COc1ccc(S(=O)(=O)Nc2ccc3c(c2)CCCN3S(=O)(=O)c2ccc(C)cc2)cc1F do in these assays?
HP1b binding inh: 11.9%; G9a inh: -1.3%[12.7 µM]; BAZ2B inh: inconclusive; JMJD2A Tudor inh: -18.5%

What do the screens show for `Clc1cccc(Cc2c(-c3ccco3)nc3ccc(Cl)cn23)c1`?
PI5P4K alpha inh: -65.1*; PLK1 PBD inh: 11.9µM*; TbPYK confirm: 11.2µM*; TbPYK orthogonal: 12.6µM*

How did CCOC(=O)C1CCN(c2cc3c(cc2NC(=O)c2ccc(Cl)cc2)n(C)c(=O)n3C)CC1 do in these assays?
HP1b binding inh: 31.4%; G9a inh: -30.4%[59 µM]; BAZ2B inh: inconclusive; JMJD2A Tudor inh: -9.9%

How did Cc1nc2nc(-c3ccc(Cl)cc3)cn2nc1C do in these assays?
HP1b binding inh: 42.5%; G9a inh: 26.6%[12.7 µM]; BAZ2B inh: -0.5%; PI5P4K alpha inh: -9.0; PLK1 PBD inh: -5.2%; JMJD2A Tudor inh: 5.5%

What do the screens show for `Cc1ccc(CSc2ncnc3ccccc23)cc1`?
HP1b binding inh: 144.4%; G9a inh: 176.4%; BAZ2B inh: 105.6%; PI5P4K alpha inh: 17.9; PLK1 PBD inh: -5.9%; JMJD2A Tudor inh: 96.5%

How did CC(C)(NC(=O)c1ccccc1)c1nc2ccccc2s1 do in these assays?
HP1b binding inh: inconclusive; G9a inh: -3.6%[2.33 µM]; BAZ2B inh: 8.9%; PI5P4K alpha inh: -81.6*; PLK1 PBD inh: 11.9µM*; JMJD2A Tudor inh: 79.4µM*; ADP-Glo interf: -4.2%; TbPYK confirm: 8.91µM*; TbPYK orthogonal: 10µM*

How did COc1cccc(N2CCN(C(=O)c3ccc(CS(=O)c4ccccc4C)o3)CC2)c1 (stereo not drawn) do in these assays?
HP1b binding inh: -12.2%[57 µM]; G9a inh: 21.5%; BAZ2B inh: -23.2%; PI5P4K alpha inh: 0.2; PLK1 PBD inh: inconclusive; JMJD2A Tudor inh: inconclusive; ADP-Glo interf: -8.4%

How did O=C(Nc1cnn(Cc2ccc(Cl)cc2)c1)c1cccs1 do in these assays?
HP1b binding inh: -7.9%; G9a inh: 11.3%[59 µM]; BAZ2B inh: -2.9%; PI5P4K alpha inh: inconclusive; PLK1 PBD inh: 6.7µM*; JMJD2A Tudor inh: inconclusive; TbPYK confirm: -5.6%; TbPYK orthogonal: -13.5%

What do the screens show for `CCOC(=O)c1c(NS(=O)(=O)c2ccc(Br)cc2)sc2c1CCC2`?
HP1b binding inh: -16.0%; PI5P4K alpha inh: -55.4*; PLK1 PBD inh: 21.2µM*; JMJD2A Tudor inh: 79.4µM*; ADP-Glo interf: -1.3%; TbPYK confirm: 35.5µM*; TbPYK orthogonal: inconclusive

How did COC(=O)c1ccc2nc(-c3ccco3)c(Cc3ccc(OC)cc3C)n2c1 do in these assays?
PI5P4K alpha inh: -80.4*; PLK1 PBD inh: 26.7µM*; ADP-Glo interf: 0.7%; TbPYK confirm: 7.08µM*; TbPYK orthogonal: 7.94µM*

Results for Clc1cccc(Cc2c(-c3ccco3)nc3ccc(Br)cn23)c1 ?
PI5P4K alpha inh: -82.1*; PLK1 PBD inh: 10.6µM*; ADP-Glo interf: -1.8%; TbPYK confirm: inconclusive; TbPYK orthogonal: inconclusive

How did O=C(Cc1ccc(Cl)cc1)Nc1ccc(C(=O)N2CCCCC2)cc1 do in these assays?
HP1b binding inh: 51.2%; G9a inh: 5.4%; BAZ2B inh: -31.7%; PI5P4K alpha inh: 0.0; PLK1 PBD inh: 5.8%; JMJD2A Tudor inh: -7.7%

How did COc1cc2c(cc1OC)CN(C(=O)c1cc(C3CC3)nn1-c1ccccc1)CC2 do in these assays?
HP1b binding inh: 6.2%; G9a inh: inconclusive; BAZ2B inh: inconclusive; PI5P4K alpha inh: 4.8; PLK1 PBD inh: -4.7%; JMJD2A Tudor inh: -33.1%

How did COc1ccc(OC)c(C2CC(=O)N3CN(c4cccc(Cl)c4C)CSC3=C2C#N)c1 (stereo not drawn) do in these assays?
HP1b binding inh: inconclusive; G9a inh: 1.41µM*; BAZ2B inh: 31.6µM*; PI5P4K alpha inh: -64.4*; PLK1 PBD inh: inconclusive; JMJD2A Tudor inh: 17.8µM*; ADP-Glo interf: -5.6%; TbPYK confirm: 15.8µM*; TbPYK orthogonal: 7.94µM*

Results for O=C1C=CC(=O)N1c1ccc(-c2nc3ccccc3o2)cc1 ?
PI5P4K alpha inh: -59.9*; PLK1 PBD inh: 8.44µM*; TbPYK confirm: -94.7%; TbPYK orthogonal: 11.2µM*

How did CCN(CC)c1ccc(C=NCCNS(=O)(=O)c2ccc(C)cc2)cc1 do in these assays?
HP1b binding inh: 12.9%; G9a inh: inconclusive; BAZ2B inh: 20.3%; PI5P4K alpha inh: -4.8; PLK1 PBD inh: -1.8%; JMJD2A Tudor inh: 9.9%

Results for O=C(NCc1ccco1)c1ccc2sc([C@@H]3O[C@H](CO)[C@H](O)[C@H](O)[C@H]3O)nc2c1 ?
PI5P4K alpha inh: 1.8; PLK1 PBD inh: -3.3%

How did CC(C)Sc1nc(N2CCOCC2)c2c(c1C#N)CC(C)(C)N(C)C2 do in these assays?
HP1b binding inh: -9.8%; G9a inh: -14.1%[12.7 µM]; BAZ2B inh: -8.4%; PI5P4K alpha inh: -52.5*; PLK1 PBD inh: 2.67µM*; JMJD2A Tudor inh: 11.2µM*; ADP-Glo interf: 1.1%; TbPYK confirm: -10.8%; TbPYK orthogonal: -6.5%

Results for COC(=O)c1ccc2nc(-c3ccco3)c(Cc3ccc(C)cc3)n2c1 ?
PI5P4K alpha inh: -19.5; PLK1 PBD inh: -16.7%; TbPYK confirm: 20µM*; TbPYK orthogonal: 25.1µM*

What do the screens show for `COc1cccc(CN2CCNC(=O)C2CC(=O)N(C)CC2CCOCC2)c1` (stereo not drawn)?
HP1b binding inh: 21.5%; G9a inh: -8.5%; BAZ2B inh: -19.7%; PI5P4K alpha inh: 1.0; PLK1 PBD inh: -2.4%; JMJD2A Tudor inh: -4.9%

What do the screens show for `Cc1ccc(NC(=O)c2sccc2C)nc1`?
HP1b binding inh: 24.1%; BAZ2B inh: -2.1%; PI5P4K alpha inh: -6.1; PLK1 PBD inh: 4.7%; JMJD2A Tudor inh: 14.5%; TbPYK confirm: inconclusive; TbPYK orthogonal: 1.1%

How did COc1cccc(C2CC(=O)N3CN(c4cccc(Cl)c4C)CSC3=C2C#N)c1OC (stereo not drawn) do in these assays?
HP1b binding inh: inconclusive; G9a inh: 1.78µM*; BAZ2B inh: 25.1µM*; PI5P4K alpha inh: -92.6*; PLK1 PBD inh: 26.7µM*; JMJD2A Tudor inh: 15.8µM*; ADP-Glo interf: -13.5%; TbPYK confirm: 17.8µM*; TbPYK orthogonal: 6.31µM*
